# Test results published in article PMC11062922 (Nature Chemical Biology, 2023).
# Where two headings read alike, the source gives them in different places.
# Key:
# Parameters in all cases: species or system human, MV4-11 + K-562 + COLO205 + SK-N-BE2 + OVCAR-8
# DYRK1A = details: read-out: apparent Kd, compound concentrations: 100 nM and 1000 nM (sheet 'Samples'), n = 1
# PRKD2 = details: read-out: apparent Kd, n = 1
# PRKD3 = details: read-out: apparent Kd, n = 1
# CDKL5 = details: read-out: apparent Kd, compound concentrations: 100 nM and 1000 nM (sheet 'Samples'), n = 1
# PTK2 = details: read-out: apparent Kd, n = 1
# CDK7 = details: read-out: apparent Kd, n = 1
# ERCC2 = details: read-out: apparent Kd, n = 1
# FLT3 = details: read-out: apparent Kd, n = 1
# LATS1 = details: read-out: apparent Kd, n = 1
# MARK4 = details: read-out: apparent Kd, n = 1
# MYLK3 = details: read-out: apparent Kd, n = 1
# PRKAA1 = details: read-out: apparent Kd, n = 1
# PRKCD = details: read-out: apparent Kd, compound concentrations: 100 nM and 1000 nM (sheet 'Samples'), n = 1
# RPS6KA6 = details: read-out: apparent Kd, n = 1
# PRKCQ = details: read-out: apparent Kd, n = 1
# PLK4 = details: read-out: apparent Kd; compound concentrations:100 nM and 1000 nM (sheet 'Samples'); n = 1
# FER = details: read-out: apparent Kd; compound concentrations:100 nM and 1000 nM (sheet 'Samples'); n = 1
# PTK2B = details: read-out: apparent Kd; compound concentrations:100 nM and 1000 nM (sheet 'Samples'); n = 1
# STK10 = details: read-out: apparent Kd; compound concentrations:100 nM and 1000 nM (sheet 'Samples'); n = 1
# TNK2 = details: read-out: apparent Kd; compound concentrations:100 nM and 1000 nM (sheet 'Samples'); n = 1
# [1] = compound concentrations:100 nM and 1000 nM (sheet 'Samples')
smiles,measurement,setting,value
c1ccc(-c2n[nH]cc2Nc2ccnc3ccccc23)nc1 [GW694077X],potency estimated from few doses,DYRK1A; CATDS: 7.5630271191524906E-2,80.3 nM
same,potency estimated from few doses,"PRKD2; compound concentrations: 100 nM and 1000 nM (sheet 'Samples'), CATDS: 7.8874466930765497E-2",74 nM
same,potency estimated from few doses,"PRKD3; compound concentrations: 100 nM and 1000 nM (sheet 'Samples'), CATDS: 6.6484920518239093E-2",104 nM
Cl.Cl.NC(CNC(=O)c1cc(Br)c(-c2ccnc3[nH]ccc23)s1)c1ccccc1.NC(CNC(=O)c1cc(Br)c(-c2ccnc3[nH]ccc23)s1)c1ccccc1 (stereo not drawn) [GSK1322949A],potency estimated from few doses,CDKL5; CATDS: 2.6362691965297801E-2,1670 nM
same,potency estimated from few doses,DYRK1A; CATDS: 2.3831773073254899E-2,2230 nM
same,potency estimated from few doses,"PTK2; compound concentrations: 100 nM and 1000 nM (sheet 'Samples'), CATDS: 3.2827232082793402E-2",993 nM
COc1cc[nH]c1/C=C1\C(=O)Nc2ccc(F)c(C#CC3(O)CCNCC3)c21.Cl [RO0282986-001],potency estimated from few doses,"CDK7; compound concentrations: 100 nM and 1000 nM (sheet 'Samples'), CATDS: 1.0726954600141701E-2",1020 nM
same,potency estimated from few doses,CDKL5; CATDS: 0.34989836845243499,2.99 nM
same,potency estimated from few doses,"ERCC2; compound concentrations: 100 nM and 1000 nM (sheet 'Samples'), CATDS: 1.0235233347988201E-2",1210 nM
same,potency estimated from few doses,"FLT3; compound concentrations: 100 nM and 1000 nM (sheet 'Samples'), CATDS: 4.9574860121956603E-2",43.6 nM
same,potency estimated from few doses,"LATS1; compound concentrations: 100 nM and 1000 nM (sheet 'Samples'), CATDS: 3.7276023026690398E-2",68.4 nM
same,potency estimated from few doses,"MARK4; compound concentrations: 100 nM and 1000 nM (sheet 'Samples'), CATDS: 1.45077611109678E-2",429 nM
same,potency estimated from few doses,"MYLK3; compound concentrations: 100 nM and 1000 nM (sheet 'Samples'), CATDS: 1.54633184822493E-2",368 nM
same,potency estimated from few doses,"PRKAA1; compound concentrations: 100 nM and 1000 nM (sheet 'Samples'), CATDS: 1.18517634082691E-2",741 nM
same,potency estimated from few doses,PRKCD; CATDS: 1.2203659987841E-2,680 nM
same,potency estimated from few doses,"PRKD2; compound concentrations: 100 nM and 1000 nM (sheet 'Samples'), CATDS: 2.5801010504162801E-2",129 nM
same,potency estimated from few doses,"PRKD3; compound concentrations: 100 nM and 1000 nM (sheet 'Samples'), CATDS: 3.6312689079161402E-2",71.4 nM
same,potency estimated from few doses,"RPS6KA6; compound concentrations: 100 nM and 1000 nM (sheet 'Samples'), CATDS: 1.2829138267775601E-2",590 nM
NCC(NC(=O)c1cc(-c2cn[nH]c2)c(-c2ccnc3[nH]ccc23)s1)c1ccccc1.NCC(NC(=O)c1cc(-c2cn[nH]c2)c(-c2ccnc3[nH]ccc23)s1)c1ccccc1.O=C(O)C(F)(F)F.O=C(O)C(F)(F)F (stereo not drawn) [GSK1325775A],potency estimated from few doses,PRKCD; CATDS: 4.2478831197515603E-2,712 nM
same,potency estimated from few doses,"PRKCQ; compound concentrations: 100 nM and 1000 nM (sheet 'Samples'), CATDS: 3.02069836024773E-2",2040 nM
c1cnn2ncc(-c3ccnc(Nc4ccc5c(c4)OCCO5)n3)c2c1 [GW806290X],potency estimated from few doses,CDKL5; CATDS: 7.1122593361459902E-2,94.8 nM
same,potency estimated from few doses,DYRK1A; CATDS: 2.4296257212368499E-2,1020 nM
same,potency estimated from few doses,"FLT3; compound concentrations: 100 nM and 1000 nM (sheet 'Samples'), CATDS: 9.3011022280108296E-2",61.9 nM
same,potency estimated from few doses,"MYLK3; compound concentrations: 100 nM and 1000 nM (sheet 'Samples'), CATDS: 2.0905091895042499E-2",1690 nM
same,potency estimated from few doses,PRKCD; CATDS: 2.1059848271292699E-2,1650 nM
CNc1cc(-c2ccc3c(N)n[nH]c3c2)nc(N)n1 [GSK2224810A],potency estimated from few doses,MYLK3; [1],457 nM
same,potency estimated from few doses,RPS6KA6; [1],899 nM
CC(C)Oc1ccc2c(-c3ccnc(Nc4ccc(N5CCN(C)CC5)cc4)n3)cnn2n1 [GW696155X],potency estimated from few doses,FLT3; [1],479 nM
same,potency estimated from few doses,LATS1; [1],1500 nM
same,potency estimated from few doses,MARK4; [1],1800 nM
same,potency estimated from few doses,PLK4,506 nM
same,potency estimated from few doses,PRKD2; [1],482 nM
same,potency estimated from few doses,PRKD3; [1],1110 nM
CC(C)Nc1cc(-c2ccc3c(N)n[nH]c3c2)nc(N)n1 [GSK2221681A],potency estimated from few doses,MYLK3; [1],1410 nM
CS(=O)(=O)CCn1c(=O)c(Oc2ccc(F)cc2F)cc2cnc(NC3CCOCC3)nc21 [RO5027956-000],potency estimated from few doses,CDK7; [1],349 nM
same,potency estimated from few doses,ERCC2; [1],317 nM
same,potency estimated from few doses,FER,431 nM
same,potency estimated from few doses,MARK4; [1],1950 nM
same,potency estimated from few doses,PLK4,568 nM
same,potency estimated from few doses,PRKAA1; [1],1210 nM
same,potency estimated from few doses,PRKCQ; [1],998 nM
same,potency estimated from few doses,PTK2B,417 nM
same,potency estimated from few doses,PTK2; [1],814 nM
same,potency estimated from few doses,RPS6KA6; [1],506 nM
same,potency estimated from few doses,STK10,2320 nM
same,potency estimated from few doses,TNK2,521 nM
O=C1N=C(NCCCc2ccccc2)S/C1=C\c1ccc2ncccc2c1 [RO4493941-000],potency estimated from few doses,DYRK1A; CATDS: 6.8092992761352805E-2,1090 nM
same,potency estimated from few doses,"FLT3; compound concentrations: 100 nM and 1000 nM (sheet 'Samples'), CATDS: 7.0899563785954994E-2",945 nM
NS(=O)(=O)c1ccc(NC=C2C(=O)Nc3ccc4ncsc4c32)cc1 [GW589933X],potency estimated from few doses,CDKL5; CATDS: 7.9596409580243901E-2,52.4 nM
same,potency estimated from few doses,"FLT3; compound concentrations: 100 nM and 1000 nM (sheet 'Samples'), CATDS: 2.3969492803236899E-2",581 nM
same,potency estimated from few doses,"LATS1; compound concentrations: 100 nM and 1000 nM (sheet 'Samples'), CATDS: 1.9733333265128199E-2",1020 nM
same,potency estimated from few doses,"MYLK3; compound concentrations: 100 nM and 1000 nM (sheet 'Samples'), CATDS: 0.127483608454634",23.7 nM
same,potency estimated from few doses,"PRKD2; compound concentrations: 100 nM and 1000 nM (sheet 'Samples'), CATDS: 1.78038958195245E-2",1460 nM
same,potency estimated from few doses,"PRKD3; compound concentrations: 100 nM and 1000 nM (sheet 'Samples'), CATDS: 1.69814633200863E-2",1760 nM
